Measurements published in article PMC3218832.

Key:
Assay in all cases: protein binding microarray; high values mean tight binding
Settings in all cases: dsDNA, one strand shown
RELARELA (p65 homodimer) = RELARELA (p65 homodimer) (Homo sapiens, UniProt Q04206 1-307)
p50p50 homodimer = p50p50 homodimer (Homo sapiens, UniProt P19838 7-356)
p52p52 homodimer = target: T1, p52p52 homodimer (Homo sapiens, UniProt Q00653 4-332)
T1 sequence: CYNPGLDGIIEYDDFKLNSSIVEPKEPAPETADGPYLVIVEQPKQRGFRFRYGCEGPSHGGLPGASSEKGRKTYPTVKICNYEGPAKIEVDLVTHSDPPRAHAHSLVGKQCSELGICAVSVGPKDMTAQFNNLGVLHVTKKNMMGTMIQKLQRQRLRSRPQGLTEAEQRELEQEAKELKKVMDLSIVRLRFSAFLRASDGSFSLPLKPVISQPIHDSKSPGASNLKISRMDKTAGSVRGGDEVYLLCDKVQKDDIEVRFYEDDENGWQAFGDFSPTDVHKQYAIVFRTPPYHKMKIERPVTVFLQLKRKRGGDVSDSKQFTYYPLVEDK

[1] = target: RELA (p65) subunit of heterodimer;p50 subunit (Homo sapiens;Homo sapiens, UniProt Q04206;P19838 1-307;7-356)
RELA (p65) subunit of heterodimer;p50 subunit, sequence (Q04206 1-307, chain 1 of 2): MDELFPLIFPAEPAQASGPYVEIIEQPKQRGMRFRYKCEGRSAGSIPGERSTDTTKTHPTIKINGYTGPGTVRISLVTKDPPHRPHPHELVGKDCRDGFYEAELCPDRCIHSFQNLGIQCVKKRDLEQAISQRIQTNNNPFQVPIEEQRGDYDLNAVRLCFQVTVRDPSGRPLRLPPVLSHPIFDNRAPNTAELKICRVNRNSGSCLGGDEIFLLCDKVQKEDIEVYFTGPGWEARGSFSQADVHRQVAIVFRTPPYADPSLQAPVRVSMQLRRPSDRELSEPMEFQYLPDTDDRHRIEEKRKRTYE
RELA (p65) subunit of heterodimer;p50 subunit, sequence (P19838 7-356, chain 2 of 2): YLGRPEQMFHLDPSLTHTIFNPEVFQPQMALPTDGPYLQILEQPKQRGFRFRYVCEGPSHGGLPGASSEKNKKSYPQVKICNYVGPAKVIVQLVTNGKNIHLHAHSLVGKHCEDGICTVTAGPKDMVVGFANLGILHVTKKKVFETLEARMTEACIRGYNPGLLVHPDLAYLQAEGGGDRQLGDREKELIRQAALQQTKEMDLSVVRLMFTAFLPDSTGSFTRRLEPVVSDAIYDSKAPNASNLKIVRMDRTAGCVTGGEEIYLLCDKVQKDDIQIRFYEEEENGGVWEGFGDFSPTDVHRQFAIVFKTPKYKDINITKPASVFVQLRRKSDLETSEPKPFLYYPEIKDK

[2] = target: RELA (p65) subunit of heterodimer;p52 subunit (Homo sapiens;Homo sapiens, UniProt Q04206;Q00653 1-307;4-332)
RELB subunit;p50 subunit = RELB subunit;p50 subunit (Homo sapiens;Homo sapiens, UniProt Q01201;P19838 120-401;7-356)
RELB subunit;p52 subunit = target: T2, RELB subunit;p52 subunit (Homo sapiens;Homo sapiens, UniProt Q01201;Q00653 120-401;4-332)
T2 sequence 1: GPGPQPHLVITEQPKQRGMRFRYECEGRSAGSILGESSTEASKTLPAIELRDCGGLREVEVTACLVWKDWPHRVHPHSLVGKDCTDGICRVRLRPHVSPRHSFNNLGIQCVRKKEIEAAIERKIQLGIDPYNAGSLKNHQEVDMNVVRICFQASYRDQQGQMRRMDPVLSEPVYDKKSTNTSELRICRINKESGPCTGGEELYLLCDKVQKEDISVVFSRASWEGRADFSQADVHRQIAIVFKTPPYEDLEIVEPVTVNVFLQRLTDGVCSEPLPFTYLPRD
T2 sequence 2: T1 sequence

[3] = target: C-Rel subunit;p50 subunit (Homo sapiens;Homo sapiens, UniProt Q04864;P19838 1-285;7-356)
[4] = target: T3, C-Rel subunit;p52 subunit (Homo sapiens;Homo sapiens, UniProt Q04864;Q00653 1-285;4-332)
T3 sequence 1: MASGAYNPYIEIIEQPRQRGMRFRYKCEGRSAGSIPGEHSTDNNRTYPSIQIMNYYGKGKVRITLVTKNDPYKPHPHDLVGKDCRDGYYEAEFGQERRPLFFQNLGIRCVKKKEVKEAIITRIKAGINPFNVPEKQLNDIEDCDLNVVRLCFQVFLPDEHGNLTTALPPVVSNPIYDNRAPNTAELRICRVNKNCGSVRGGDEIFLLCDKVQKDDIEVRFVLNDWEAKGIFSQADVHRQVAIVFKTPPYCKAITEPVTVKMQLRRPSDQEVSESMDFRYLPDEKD
T3 sequence 2: T1 sequence

p50p50 homodimer, sequence (P19838 7-356): as the sequence (P19838 7-356, chain 2 of 2) above
RELARELA (p65 homodimer), sequence (Q04206 1-307): as the sequence (Q04206 1-307, chain 1 of 2) above

Sequence	binding signal (RELARELA (p65 homodimer))	binding signal (p50p50 homodimer)	binding signal (p52p52 homodimer)	binding signal [1]	binding signal [2]	binding signal (RELB subunit;p50 subunit)	binding signal (RELB subunit;p52 subunit)	binding signal [3]	binding signal [4]
CGGGTCGTCCT	-0.683 z-score	-1.36 z-score	-0.504 z-score	-0.972 z-score	-0.834 z-score	-0.864 z-score	-0.859 z-score	-1.15 z-score	-0.64 z-score
CAAATAGCCCC	0.081 z-score	0.839 z-score	0.425 z-score	0.413 z-score	0.823 z-score	0.524 z-score	0.621 z-score	0.331 z-score	0.543 z-score
CAAAGGCCCCC	-1.53 z-score	0.336 z-score	0.0392 z-score	0.041 z-score	0.0834 z-score	0.123 z-score	0.14 z-score	-0.0908 z-score	0.0137 z-score
GGATTCATCCT	-0.727 z-score	-2.29 z-score	-0.817 z-score	-1.18 z-score	-0.991 z-score	-1.18 z-score	-0.967 z-score	-1.49 z-score	-0.792 z-score
AGGTTTGTCCC	1.29 z-score	0.56 z-score	0.82 z-score	0.878 z-score	0.918 z-score	0.602 z-score	0.621 z-score	0.937 z-score	0.735 z-score
CAATTCCCCCC	1.09 z-score	1.66 z-score	1.93 z-score	2.3 z-score	1.94 z-score	2.19 z-score	2.34 z-score	1.94 z-score	1.85 z-score
CAGTGTTTCCT	0.51 z-score	-0.616 z-score	-0.52 z-score	-0.47 z-score	-0.473 z-score	-0.831 z-score	-0.677 z-score	-0.349 z-score	-0.285 z-score
AGATGTTCCCT	0.238 z-score	0.414 z-score	0.229 z-score	0.235 z-score	-0.0295 z-score	0.0779 z-score	-0.091 z-score	0.0801 z-score	-0.204 z-score
CAATGCACCCT	-0.473 z-score	-0.555 z-score	-0.333 z-score	-0.616 z-score	-0.779 z-score	-0.601 z-score	-0.639 z-score	-1 z-score	-0.653 z-score
CAAAAATCCCC	2.62 z-score	1.37 z-score	2.67 z-score	2.11 z-score	2.3 z-score	2.84 z-score	2.28 z-score	1.91 z-score	2.55 z-score
AAGGGCGTCCT	-1.14 z-score	-1.28 z-score	-0.61 z-score	-1.06 z-score	-0.909 z-score	-0.994 z-score	-0.788 z-score	-1.25 z-score	-0.659 z-score
GGGGTCATCCT	-0.528 z-score	-0.376 z-score	-0.115 z-score	-0.626 z-score	-0.394 z-score	-0.425 z-score	-0.362 z-score	-0.494 z-score	-0.0992 z-score
AAGGGGCTCCT	-0.668 z-score	0.769 z-score	0.959 z-score	0.032 z-score	0.753 z-score	0.344 z-score	0.791 z-score	-0.103 z-score	0.392 z-score
GAGGGCACCCT	-0.976 z-score	-1.27 z-score	-0.651 z-score	-0.906 z-score	-0.74 z-score	-0.75 z-score	-0.795 z-score	-1.04 z-score	-0.757 z-score
AAAGGAACCCC	-0.25 z-score	0.367 z-score	0.122 z-score	0.18 z-score	0.127 z-score	0.118 z-score	0.351 z-score	0.41 z-score	0.175 z-score
GAATTCCTCCC	0.897 z-score	-0.0187 z-score	-0.00969 z-score	0.17 z-score	0.0178 z-score	-0.14 z-score	-0.0714 z-score	0.325 z-score	0.177 z-score

Sequence	binding signal (RELARELA (p65 homodimer))	binding signal (p50p50 homodimer)	binding signal (p52p52 homodimer)	binding signal [1]	binding signal [2]	binding signal (RELB subunit;p50 subunit)	binding signal (RELB subunit;p52 subunit)	binding signal [3]	binding signal [4]
CAAAGCGTCCT	-0.639 z-score	-1.46 z-score	-0.572 z-score	-0.956 z-score	-0.873 z-score	-0.99 z-score	-0.804 z-score	-1.53 z-score	-0.973 z-score
GAGTTAATCCC	0.0777 z-score	-0.527 z-score	-0.147 z-score	-0.451 z-score	-0.217 z-score	-0.125 z-score	-0.157 z-score	-0.186 z-score	-0.227 z-score
AGAGAACTCCT	-0.542 z-score	-1.29 z-score	-0.694 z-score	-0.888 z-score	-1.06 z-score	-1.05 z-score	-0.943 z-score	-1.01 z-score	-0.762 z-score
AGAGGTCTCCC	0.0815 z-score	-0.751 z-score	-0.27 z-score	-0.391 z-score	-0.315 z-score	-0.0782 z-score	-0.00582 z-score	-0.507 z-score	-0.363 z-score
AAGGTCACCCT	-0.86 z-score	-1.49 z-score	-0.495 z-score	-0.903 z-score	-0.928 z-score	-0.645 z-score	-0.697 z-score	-1.21 z-score	-0.77 z-score
GGGTTATCCCC	2.08 z-score	0.73 z-score	3.22 z-score	1.96 z-score	2.63 z-score	1.91 z-score	2.13 z-score	1.6 z-score	2.55 z-score
CGAATCGCCCT	-0.52 z-score	-1.41 z-score	-0.603 z-score	-0.694 z-score	-0.649 z-score	-0.752 z-score	-0.785 z-score	-0.785 z-score	-0.657 z-score
GAGGTTATCCT	-0.457 z-score	-0.539 z-score	-0.329 z-score	-0.899 z-score	-0.657 z-score	-0.734 z-score	-0.759 z-score	-1.3 z-score	-0.681 z-score
GAGATTACCCT	0.00649 z-score	0.801 z-score	0.46 z-score	0.604 z-score	0.372 z-score	0.519 z-score	0.477 z-score	0.426 z-score	0.377 z-score
AGATTCTTCCT	-0.0679 z-score	-0.78 z-score	-0.546 z-score	-0.559 z-score	-0.896 z-score	-0.929 z-score	-0.93 z-score	-0.642 z-score	-0.588 z-score
CGGTAGTCCCC	0.678 z-score	1.22 z-score	1.51 z-score	1.43 z-score	1.31 z-score	1.05 z-score	1.33 z-score	1.12 z-score	1.42 z-score
GGATTAGCCCC	0.514 z-score	0.405 z-score	0.296 z-score	0.431 z-score	0.293 z-score	0.211 z-score	0.414 z-score	0.535 z-score	0.373 z-score
AAAATCGCCCT	-0.445 z-score	-0.836 z-score	-0.395 z-score	-0.458 z-score	-0.504 z-score	-0.55 z-score	-0.442 z-score	-0.504 z-score	-0.384 z-score
GAAAAATTCCT	1.78 z-score	-0.0646 z-score	-0.212 z-score	0.245 z-score	0.117 z-score	-0.659 z-score	-0.236 z-score	0.538 z-score	0.319 z-score
AGGTACATCCT	-0.603 z-score	-0.00392 z-score	0.047 z-score	-0.495 z-score	-0.249 z-score	-0.147 z-score	-0.293 z-score	-0.674 z-score	-0.415 z-score
